For 20 compounds, Potency results are on record in PubChem BioAssay (NCATS).

Records with an inconclusive call do not appear. A call without a number means that no potency is given here. Calls of active or inactive are those of the source. The call rests on the fitted dose curve; in most records, active means well fitted cell-killing curve with a large enough effect; inconclusive means small, poorly fitted or top-dose-only effect, or effect the other way; inactive means no such curve, though single readings can be large or run the other way.
Potency means the concentration at half of the fitted maximal effect.

The nature of the test: Quantitative High-Throughput drug screen in 47 multiple myeloma cell lines against the NCATS MIPE library collection: AMO1_DSMZ cell viability assay (AID 1918927; further: nearly all actives have a fitted effect of over 30% in size). Particulars: AMO1 myeloma cells viability, CellTiter-Glo ATP luminescence, 48 h; series mostly up to 45.8 µM. An outline of the steps:
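Approved and investigational drugs from MIPE 4.0 were added by pin tool to 500 cells per well. After 48 hours at 37C, ATP-based CellTiter-Glo luminescence indicated remaining viability.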
(Cellular ATP, detected with luciferase, serves as a proxy for viable cell number.)
Take `CNC(=O)c1ccc(Nc2cc(Nc3ccccc3S(=O)(=O)C(C)C)c3cc[nH]c3n2)nc1`: the Potency is 2.09 µM (active).
As for `CC(=O)N[C@H]1[C@@H]([C@H](O)[C@H](O)CO)OC(C(=O)O)=C[C@@H]1N=C(N)N`, the entry is “inactive”.
`NC(=O)c1ncn([C@@H]2O[C@H](CO)[C@@H](O)[C@@H]2O)c1N`: the Potency result was “inactive”.
The value for `COc1ccc2c(c1OC)C(=O)OC2[C@H]1c2c(cc3c(c2OC)OCO3)CCN1C` (stereo not given in full) was 0.0743 µM (active).
Regarding `O=C(O)C=Cc1ccc(Cn2ccnc2)cc1`, the Potency is 0.372 µM (active).
The value for `CN[C@H](CC(C)C)C(=O)N[C@H]1C(=O)N[C@@H](CC(N)=O)C(=O)N[C@@H]2C(=O)N[C@H]3C(=O)N[C@H](C(=O)N[C@H](C(=O)O)c4cc(O)cc(O)c4-c4cc3ccc4O)[C@H](O)c3ccc(c(Cl)c3)Oc3cc2cc(c3O[C@@H]2O[C@H](CO)[C@@H](O)[C@H](O)[C@@H]2O[C@H]2C[C@](C)(N)[C@H](O)[C@H](C)O2)Oc2ccc(cc2Cl)[C@H]1O` was “inactive”; that for `Cc1cc(-c2nnc3n2CCCCC3)c(C)n1-c1ccccc1` was “inactive”; that for `O=c1[nH]c(=O)n([C@H]2C[C@@H](O)[C@@H](CO)O2)cc1F` was 1.66 µM (active).
As for `Cc1onc(-c2ccccc2)c1C(=O)N[C@@H]1C(=O)N2[C@@H](C(=O)O)C(C)(C)S[C@@H]12`, the Potency result is “inactive”.
As for `CO[C@@H]1[C@@H](O)[C@H](O)[C@@H](n2c3c(Cl)cccc3c3c4c(c5c6cccc(Cl)c6[nH]c5c32)C(=O)NC4=O)O[C@@H]1CO`, the figure is 0.166 µM (active).
For the compound `CC(=O)OCC(=O)[C@@]1(O)CC[C@H]2[C@@H]3CCC4=CC(=O)CC[C@]4(C)[C@@H]3C(=O)C[C@@]21C`, the Potency entry was “inactive”.
For `COc1cc(C)c(C=CC(C)=CC=CC(C)=CC(=O)O)c(C)c1C`, the Potency entry was “inactive”.
The value for `O=C(NNC(=O)c1ccc(CNS(=O)(=O)c2ccc(F)c(Cl)c2)cc1)c1ccccc1` was “inactive”.
As for `CNC(=O)c1cccc(-c2ccc3c(N4CCOC[C@H]4C)nc(N4CCOC[C@H]4C)nc3n2)c1`, the figure is 0.0833 µM (active); as for `O=C(Nc1nnc(-c2ccco2)o1)c1cc(-c2ccccc2)nc2ccccc12`, 9.35 µM (active).
In the case of `OC[C@@H](O)[C@@H](O)[C@H](O)[C@@H](O)CO`, the Potency was 5.9 µM (active).
For `COc1cccc2c1C(=O)c1c(O)c3c(c(O)c1C2=O)C[C@@](O)(C(C)=O)C[C@H]3O[C@H]1C[C@H](N)[C@H](O)[C@H](C)O1`, the Potency was 0.118 µM (active).
As for `COc1ccnc2[nH]cc(C(=O)C(=O)N3CCN(C(=O)c4ccccc4)C[C@@H]3C)c12`, the entry is “inactive”.
On to `O=C(NCc1ccccc1)[C@H](Cc1ccccc1)NC(=O)[C@@H]1O[C@@H]1C(=O)NCCc1ccc(O)cc1`, for which the Potency is 20.9 µM (active).
For `CC(=O)O[C@H]1C[C@@H]2CC[C@H]3[C@H]4C[C@H]([N+]5(C)CCCCC5)[C@@H](OC(C)=O)[C@@]4(C)CC[C@@H]3[C@@]2(C)C[C@H]1N1CCCCC1`, the Potency result was “inactive”.
